Experimental data as given in the antibiotic and cytotoxicity screens of Wong et al. (2023).
The whole screen tested about 39,000 compounds, of which about 3,300 (8.5%) were called active. Shown is part of a subset that was picked to be rich in actives.

Tested on: HepG2
Assay: cytotoxicity call (relative viability < 0.9)
Conditions: 10 µM

Compound | cytotoxicity call
O=C(Nc1cccc2ccccc12)c1ccc(C(F)(F)F)cc1 | inactive
C[C@H]1CCCCO[C@H](CN(C)CC2CCCCC2)[C@@H](C)CN([C@@H](C)CO)C(=O)c2cc(NC(=O)Nc3ccc4c(c3)OCO4)ccc2O1 | active
O=C(Nc1ccc(-c2nc3ccc(NC(=O)c4ccc(Cl)cc4)cc3[nH]2)cc1)c1ccc(Cl)cc1 | active
C[C@@H]1CCCCO[C@@H](CN(C)Cc2ccc3c(c2)OCO3)[C@H](C)CN([C@@H](C)CO)C(=O)c2cc(NS(=O)(=O)c3ccc(F)cc3)ccc2O1 | inactive
Cc1ccc(S(=O)(=O)Nc2ccc3c(c2)C(=O)N([C@H](C)CO)C[C@H](C)[C@H](CN(C)S(=O)(=O)c2ccc(F)cc2)OCCCC[C@H](C)O3)cc1 | inactive
Cc1noc(C)c1NC(=O)N(C)C[C@@H]1OCCCC[C@@H](C)Oc2ccc(NC(=O)NC3CCCCC3)cc2C(=O)N([C@H](C)CO)C[C@@H]1C | inactive
C[C@@H]1CN([C@@H](C)CO)C(=O)Cc2cc(NC(=O)Nc3cccc4ccccc34)ccc2O[C@H]1CN(C)Cc1ccc(Cl)c(Cl)c1 | inactive
COCCNC(=O)C[C@H]1CC[C@@H](NS(=O)(=O)c2ccc(C)cc2)[C@@H](CO)O1 | inactive
O=C(C[C@@H]1C[C@@H]2c3cc(NS(=O)(=O)c4ccc(F)cc4)ccc3O[C@@H]2[C@@H](CO)O1)NCCN1CCCCC1 | inactive
C[C@@H]1CN([C@@H](C)CO)C(=O)c2cc(NC(=O)Nc3ccc4c(c3)OCO4)ccc2O[C@@H](C)CCCCO[C@@H]1CN(C)Cc1ccncc1 | inactive
O=C(O)Cn1nnnc1-c1ccc(F)cc1 | inactive
Cc1noc(C)c1NC(=O)N(C)C[C@@H]1Oc2c(NC(=O)NC(C)C)cccc2C(=O)N([C@@H](C)CO)C[C@@H]1C | inactive
C#CCN1[C@H](/C=C/C2CC2)[C@H](Cc2ccccc2)OC(=O)[C@@H]1Cc1ccc(-n2cc(COc3ccccc3/C=C(C)/C=C/C(=O)NO)nn2)cc1 | active
C[C@H]1CN([C@@H](C)CO)C(=O)c2cccc(NC(=O)c3ccncc3)c2O[C@H]1CN(C)S(=O)(=O)c1cccs1 | inactive
CCCCN1CNC(=S)NC1 | active
C[C@H](CO)N1C[C@H](C)[C@@H](CN(C)Cc2ccc(Cl)c(Cl)c2)Oc2c(NC(=O)Nc3ccc(F)cc3)cccc2C1=O | inactive
CCC(CC)c1nc(Nc2ccccc2)c2ccccc2n1 | inactive
COCC(=O)Nc1ccc2c(c1)C(=O)N(C)C[C@H](OC)[C@@H](C)CN(C(=O)Cc1ccccn1)[C@H](C)CO2 | active
C[C@H]1CN([C@@H](C)CO)C(=O)c2cccc(NC(=O)Nc3ccccc3)c2O[C@@H]1CN(C)C(=O)Nc1cccc2ccccc12 | inactive
C[C@H](CO)N1C[C@H](C)[C@@H](CN(C)S(=O)(=O)c2ccc(F)cc2)Oc2c(NC(=O)c3cnccn3)cccc2C1=O | inactive
C[C@@H]1CCCCO[C@H](CN(C)C(=O)Nc2ccccc2)[C@@H](C)CN([C@H](C)CO)C(=O)c2cc(NC(=O)CCC(F)(F)F)ccc2O1 | inactive
C[C@H](CO)N1C[C@H](C)[C@H](CN(C)Cc2ccccc2)Oc2ncc(-c3cccc(C(F)(F)F)c3)cc2C1=O | inactive
